The values that follow come from PubChem BioAssay AID720 (The Scripps Research Institute Molecular Screening Center, 2007).

The whole screen tested about 97,000 compounds, of which about 140 (0.14%) were called active. Many of the other results were omitted from the sample, so actives are more common in it than they were. Unmarked numbers belong to inactive results.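 The calls were made as follows: active = inhibition above the screen-wide mean inhibition plus 3 SD (cut at about 15% in these data); inactive = the rest.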

As usually defined, the inhibition is the relative decrease from the control value, in per cent.

Chain of Ephrin type-B receptor 4 (Homo sapiens) (P54760 whole entry, looked up, the tested form may be a part): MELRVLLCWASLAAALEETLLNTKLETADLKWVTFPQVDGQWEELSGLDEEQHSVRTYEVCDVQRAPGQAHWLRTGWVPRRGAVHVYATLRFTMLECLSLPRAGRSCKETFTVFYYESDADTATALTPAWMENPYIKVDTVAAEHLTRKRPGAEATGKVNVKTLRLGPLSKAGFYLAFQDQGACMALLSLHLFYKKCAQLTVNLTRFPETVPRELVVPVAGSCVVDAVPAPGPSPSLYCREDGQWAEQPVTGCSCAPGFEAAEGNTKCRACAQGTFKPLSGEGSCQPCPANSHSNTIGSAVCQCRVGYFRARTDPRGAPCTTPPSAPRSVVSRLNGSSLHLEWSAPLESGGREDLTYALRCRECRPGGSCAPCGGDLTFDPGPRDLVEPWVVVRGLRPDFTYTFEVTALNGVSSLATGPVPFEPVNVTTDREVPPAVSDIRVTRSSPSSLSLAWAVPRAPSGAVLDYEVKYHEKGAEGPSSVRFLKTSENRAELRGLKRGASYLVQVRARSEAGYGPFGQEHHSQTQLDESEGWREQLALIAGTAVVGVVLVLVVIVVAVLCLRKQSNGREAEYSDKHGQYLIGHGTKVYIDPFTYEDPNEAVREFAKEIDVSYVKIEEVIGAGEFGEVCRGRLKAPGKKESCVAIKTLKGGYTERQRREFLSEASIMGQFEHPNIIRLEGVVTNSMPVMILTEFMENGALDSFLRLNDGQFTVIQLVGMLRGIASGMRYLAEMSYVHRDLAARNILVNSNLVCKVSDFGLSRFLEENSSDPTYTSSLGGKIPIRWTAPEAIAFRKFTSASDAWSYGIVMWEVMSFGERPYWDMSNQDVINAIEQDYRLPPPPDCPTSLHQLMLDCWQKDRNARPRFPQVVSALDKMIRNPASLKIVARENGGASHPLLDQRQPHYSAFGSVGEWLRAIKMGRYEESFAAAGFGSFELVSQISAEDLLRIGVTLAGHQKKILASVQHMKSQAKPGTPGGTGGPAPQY

This assay concerns the target Ephrin type-B receptor 4 (Homo sapiens) (UniProt P54760). Description: blockers of EphB4 ligand binding – biochemical, TNYL-RAW peptide probe, fluorescence polarization, primary screen (AID 720).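 Also: 0% = DMSO wells and 100% = excess unlabeled TNYL-RAW peptide.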 The note with it: EphB4 LBD / TNYL-RAW-Alexa532 peptide, at 7 µM, hits give high values. In general terms: In fluorescence polarisation assays a small probe gives low polarisation when free and higher when bound to something large.
On to `COC(=O)c1ccccc1OCC(=O)N1CCN(c2ccc(Cl)cc2)CC1`, for which the inhibition is -4.75%.

On to `O=[N+]([O-])c1ccc(C=Nc2ccc(Cl)cc2Cl)s1`, for which the inhibition is -0.13%. Regarding `O=C(COc1ccc(Cl)cc1)N1CCN(S(=O)(=O)c2ccc(Cl)cc2)CC1`, the inhibition was 0.78%. On to `Nn1c(Cc2cccc3ccccc23)nnc1SCC(=O)N1CC(=O)Nc2ccccc21`, for which the inhibition was 5.41%. Turning to `O=C1CSC(c2ccc(Cl)cc2)N1` (stereo unspecified), the inhibition is -6.27%. As to `S=c1[nH]nc(CSCc2ccc(Cl)cc2Cl)n1-c1ccccc1`, the inhibition was 8.29%.

Turning to `COCCN(C(=O)c1ccco1)c1nnc(-c2ccc(OC)cc2)s1`, the inhibition was 0.8%. For the compound `Cc1ccc(NC(=O)CSCC(=O)N2CCOCC2)cc1`, the inhibition is 1.18%. Turning to `COc1ccc(C2C(C(C)=O)=C(O)C(=O)N2Cc2cccnc2)cc1` (stereo unspecified), the inhibition is 1.74%.

On to `Cc1ccc(SC(=O)COc2ccc(C)c(C)c2)cc1`, for which the inhibition is 3.52%. In the case of `CCOc1ccc(Nc2nc(Cc3nnc(SCC(=O)c4ccc(C)cc4)o3)cs2)cc1`, the inhibition is 2.63%. On to `CCOC(=O)c1c(NC(=O)/C=C/c2ccco2)sc(C)c1C`, for which the inhibition is 0.57%. Turning to `O=C(c1ccc(CN2CCOCC2)cc1)N1CCN(c2ccccc2F)CC1`, the inhibition is -2.74%.

Consider `Cc1cc(N)n2nc(-c3ccc(C(C)(C)C)cc3)cc2n1`, for which the inhibition was -2.84%.

For the compound `COc1ccc(NC(=O)/C(Cl)=C(/Cl)S(=O)Cc2ccc(C)cc2)cn1` (stereo unspecified), the inhibition is 7.2%.

Take `Cc1[nH]n(-c2ccccc2)c(=O)c1CCOC(=O)c1ccc(C(F)(F)F)cc1`: the inhibition was 5.95%. On to `NC(=O)C1(N2CCCCC2)CCN(C(=S)Nc2ccc(Cl)cc2)CC1`, for which the inhibition was -1.72%. As to `COc1ccc(C(=O)OCC(=O)NCC2CCCCC2)cc1S(=O)(=O)N1CCCc2ccccc21`, the inhibition was -0.59%.

On to `O=C(N/N=C\c1cccc(Br)c1)c1ccccc1-n1cccc1`, for which the inhibition was 1.13%. `CCOc1cc(NC(=O)c2cnccn2)c(OCC)cc1NC(=O)c1ccc(C)cc1`: the inhibition was -6.39%. As to `CCc1c(-c2ccccc2)nc(N)c(C#N)c1-c1cccs1`, the inhibition is -6.33%. As to `C=CCOc1cccc(CNn2cn[nH]c2=S)c1`, the inhibition was -3.4%.

Regarding `O=C1CCCC2=C1C(c1ccccc1)n1c(s/c(=C/c3cccc(F)c3)c1=O)=N2` (stereo unspecified), the inhibition was 1.22%. For `CC(C)(C)n1nnnc1C(c1ccc(Cl)cc1)N1CCSCC1` (stereo unspecified), the inhibition was 3.05%. Turning to `O=S(=O)(c1ccc(Br)cc1)n1ccc2ccccc21`, the inhibition is 6.94%.

As to `Cc1ccccc1OC(=O)Cn1c(C(F)(F)F)nc2ccccc21`, the inhibition is -8.85%.
